IL-1B inflam inh – qHTS for Inhibitors of Inflammasome Signaling: IL-1-beta AlphaLISA Primary Screen; THP-1 LPS/ATP IL-1B secretion, AlphaLISA, 16 h; hits give low values; activity change, % at 57.5 µM; 360,000 compounds, 4.7% hits; AID 743279, 2014; in the data active means activity change below about -50%; inconclusive means mostly about -30% to -49%
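Secreted IL-1B measured by AlphaLISA bead assay after 16 h compound exposure of THP-1 cells; compounds (final up to 57.5 uM) added 1 h before LPS (250 ng/mL) and ATP (1.25 mM) stimulation; lower signal means less secretion.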
HT1080 IDH1KD tx – qHTS for induction of synthetic lethality in tumor cells producing 2HG: qHTS for the HT-1080-IDH1KD cell line; HT-1080 IDH1 knockdown viability, ATP luminescence, 48 h; 360,000 compounds, 2% hits; AID 686971, 2013; Potency, µM (series often up to 46.1 µM), for inactives: at the highest dose activity, negative = toxicity, hits mostly cytotoxic;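 further: potency means the concentration at half of the fitted maximal effect; 0% = DMSO wells and -100% = cell-free medium wells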
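Using the IDH1-knockdown HT-1080 line run in the same batch and compound series as the NT line, viability after 48 h at 37 °C was determined by CellTiter-Glo luminescence and expressed as % activity.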
TDP1 cell CPT – qHTS for Inhibitors of human tyrosyl-DNA phosphodiesterase 1 (TDP1): qHTS in cells in presence of CPT | Potency, µM (highest dose often 46.2 µM), without a hit: top-dose activity change, negative = growth inhibition, actives largely listed as inhibitors | AID 686979, 2013 | chicken DT40 Tdp1-/-;hTDP1 cells + 20 nM CPT, ATP luminescence, 48 h | 420,000 compounds, 12% hits; further: potency means the concentration at half of the fitted maximal effect; nearly all actives have a fitted effect of over 55% in size
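Chicken DT40 Tdp1-/- cells complemented with human TDP1, 400 cells/well, exposed to compounds plus 20 nM camptothecin for at least 48 h at 37 C; viability read as ATP content by CellTiter-Glo luminescence.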
12-LOX inh – Primary qHTS assay for inhibitors of human arachidonate 12S-lipoxygenase (ALOX12): Round 2; purified 12hLO, xylenol orange hydroperoxide absorbance; Potency, µM (titrated, usually from 108 µM), for the others: at the top dose activity change, negative = inhibition, usual class: inhibitors; 580,000 compounds, 1.1% hits; further: potency means the concentration at half of the fitted maximal effect
Target sequence (P18054 whole entry, looked up): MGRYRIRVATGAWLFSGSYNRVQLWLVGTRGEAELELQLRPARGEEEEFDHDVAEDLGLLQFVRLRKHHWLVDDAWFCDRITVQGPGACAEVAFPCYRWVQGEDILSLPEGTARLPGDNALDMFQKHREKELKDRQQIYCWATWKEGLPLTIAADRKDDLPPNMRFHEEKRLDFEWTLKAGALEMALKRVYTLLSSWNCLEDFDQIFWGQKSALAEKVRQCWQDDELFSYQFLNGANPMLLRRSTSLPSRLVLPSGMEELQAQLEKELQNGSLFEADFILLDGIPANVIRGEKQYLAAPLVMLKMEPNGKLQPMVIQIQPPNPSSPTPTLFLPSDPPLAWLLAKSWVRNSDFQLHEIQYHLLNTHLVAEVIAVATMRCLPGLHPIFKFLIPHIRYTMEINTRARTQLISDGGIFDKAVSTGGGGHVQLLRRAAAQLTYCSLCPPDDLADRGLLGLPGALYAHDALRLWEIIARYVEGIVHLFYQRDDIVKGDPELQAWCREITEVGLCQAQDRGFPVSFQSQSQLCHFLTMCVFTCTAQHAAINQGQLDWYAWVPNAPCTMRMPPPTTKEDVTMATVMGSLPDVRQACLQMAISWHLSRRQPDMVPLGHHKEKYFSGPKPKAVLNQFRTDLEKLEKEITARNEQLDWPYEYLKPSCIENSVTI
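Hydroperoxide product was detected by ferrous iron/xylenol orange as the 573 to 405 nm absorbance ratio. Arachidonic acid at 40 uM (final) was turned over for 30 min at room temperature by 150 nM human 12hLO, pH 7.0 Hepes buffer, after 15 min compound preincubation.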
HT1080-NT tox – qHTS for induction of synthetic lethality in tumor cells producing 2HG: qHTS for the HT-1080-NT fibrosarcoma cell line; Potency, µM (highest dose often 46.1 µM), for inactives: top-dose activity, negative = less viability, actives largely listed as cytotoxic; HT-1080-NT fibrosarcoma viability, CellTiter-Glo ATP luminescence, 48 h; 360,000 compounds, 1.6% hits;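 further: NT is the 2HG producing partner of a matched IDH1 knockdown line; potency means the concentration at half of the fitted maximal effect; 0% = DMSO-treated cells and -100% = media-only wells without cells; nearly all actives have a fitted effect of over 55% in size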
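Viability of the 2HG-overproducing fibrosarcoma line after 48 hours of compound exposure at 37 degrees C was determined by luminescence with CellTiter-Glo, and concentration-effect curves were then fitted and categorized.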
TDP1 cell noCPT – qHTS for Inhibitors of human tyrosyl-DNA phosphodiesterase 1 (TDP1): qHTS in cells in absence of CPT; 420,000 compounds, 15% hits; AID 686978, 2013; DT40 Tdp1-/- hTDP1 cells, no CPT, ATP luminescence, 48 h; Potency, µM (series often up to 46.2 µM), for inactives: at the top dose activity change, negative = growth inhibition, usual class: inhibitors; further: potency means the concentration at half of the fitted maximal effect; nearly all actives have a fitted effect of over 55% in size
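Luminescent ATP content (CellTiter-Glo) served as the growth readout. Knockout chicken DT40 cells expressing human TDP1 were exposed to compounds without camptothecin for a minimum 48 hr at 37 °C.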
An asterisk follows results filed as active; ? = inconclusive; nt = not tested or not shown; [ ] = dose if it differs, or a comment. The full list was thinned out, with hits kept by preference. Unless noted, the call rests on the fitted dose curve; in most records, active means well fitted curve in the direction sought with a large enough effect; inconclusive means small, poorly fitted or top-dose-only effect, or another doubt; inactive means no such curve, though single readings can be large; an effect the other way counts as inactive or inconclusive. Unless noted, on the % scale 0 is the no-effect control and ±100 the full control effect.

SMILES	IL-1B inflam inh	HT1080 IDH1KD tx	TDP1 cell CPT	12-LOX inh	HT1080-NT tox	TDP1 cell noCPT
O=c1cc(CSc2nnc(NC3CCCCC3)s2)nc2sccn12	38	2%	21%	-11%	-5%	-7%
O=C1CC(c2ccccc2)N(C(=O)CNC(=O)NCc2ccc(F)cc2)CCCCCCN1 (stereo unspecified)	nt	nt	nt	-3%	nt	nt
O=[N+]([O-])c1ccc(Oc2ccc(-c3ccccc3)cc2)c2ccncc12	nt	nt	nt	-4%	nt	nt
CCOC(=O)C1(C)CCN1C(=O)c1ccccc1Br (stereo unspecified)	101	20%	-13%	-15%	25%	-3%
Cc1ccc2[nH]c3c(c2c1)CN(C(=O)CN1CCSCC1)CC3	nt	nt	nt	142%	nt	nt
O=C(C[n+]1ccccc1Br)c1ccc(Cl)cc1	nt	nt	?	nt	nt	14µM*
COc1ccc(-c2c(C)nn3c(N)c(-c4ccccc4)cnc23)cc1OC	?	-17%	5.8µM*	25%	-9%	6.5µM*
COC(=O)C1=C(C(=O)OC)[C@@H]2N(Cc3ccccc3)c3ccccc3[C@@]23C[C@@H](C(=O)OC)N(C(=O)c2cccs2)C3=N1	45	?	21µM*	4%	?	?
CCNC(=O)N1CCCC(Cc2ncc(C)n2CC2CC2)C1 (stereo unspecified)	nt	nt	nt	5%	nt	nt
CC1(C2CC2)NC(=O)N(CC(=O)N2CCN(c3cccc(C(F)(F)F)c3)CC2)C1=O (stereo unspecified)	-3	1%	15µM*	-8%	-2%	12µM*
Cc1ccc(S(=O)(=O)N2CC(C(=O)O)=CC[C@H]2c2ccc(Cl)cc2)cc1	3	-2%	2%	-10%	8%	-16%
Cc1ccccc1NC(=O)CN1CCc2ccccc2C1	19	4%	3%	11%	11%	-24%
C/C=C/c1ccc(OCCCCOc2ccc(OC)cc2)c(OC)c1	-4	11%	-14%	-16%	12%	-23%
CC1(C)CNC(=O)c2sc(NC(=O)c3ccccc3)nc2C1	3	2%	?	3%	-2%	-26%
Cc1[nH]c2c(F)cccc2c1CC(=O)NCCN1Cc2ccccc2OC(C)C1 (stereo unspecified)	nt	nt	-9%[9.04 µM]	17%	nt	-9%
Cc1ccc(C(C)C)c(OCC(=O)Nc2ccc3c(c2)nc(CCNC(=O)c2ccco2)n3C)c1	nt	nt	?	-4%	nt	10µM*
Fc1ccc(NC(=S)NCCc2ccc(Cl)cc2)cc1	0	-3%	?	-25%	-7%	23µM*
COc1ccc(N2CCN(C(=O)CN3C(=O)NC(c4ccc(OC)cc4)(c4ccc(OC)cc4)C3=O)CC2)cc1	0	0%	?	-6%	-5%	?
CCOc1ccc(NC(=O)Cn2c(=O)oc3cc(S(=O)(=O)NC4CCCC4)ccc32)cc1	nt	nt	15µM*	-11%	nt	12µM*
Cc1c(C(=O)Nc2ccc(F)cc2F)sc2nc3n(c(=O)c12)N=C(c1ccccc1)CS3	nt	nt	15µM*	-14%	nt	?
CCCC(CCC)C(=O)Nc1cccc(C(=O)NCC(C)C)c1	nt	nt	nt	4%	nt	nt
CC(C)(CNC(=O)c1sc2cc(Cl)ccc2c1Cl)N1CCOCC1	?	1%	16µM*	-17%	-10%	16µM*
COc1ccc(CN(C)CC(=O)Nc2ccc(Cl)cc2C(F)(F)F)c(OC)c1	-13	-13%	21µM*	-24%	-9%	16µM*
CCCCn1c(O)c(/C=C/C=C/C=Nc2ccccc2)sc1=S	-7	-8%	12µM*	13µM*	-10%	15µM*
O=C1CC(N(CCc2ccccc2)C(=S)Nc2ccccc2)C(=O)N1c1ccccc1 (stereo unspecified)	?	?	?	-16%	?	?
SMILES	IL-1B inflam inh	HT1080 IDH1KD tx	TDP1 cell CPT	12-LOX inh	HT1080-NT tox	TDP1 cell noCPT
CN(C)S(=O)(=O)c1cccc(NC(=O)c2ccc3nccnc3c2)c1	27	-7%	13µM*	-12%	-7%	23µM*
O=C(c1ccncc1)N1CCC2(CCCN(c3ccccn3)C2)CC1	nt	nt	-26%	7%[57.4 µM]	nt	?
C=C(Cl)COc1cc(Cl)ccc1C(N)=O	nt	nt	nt	-15%	nt	nt
CN(CCc1ccccn1)C(=O)CCc1ccc2c(c1)CN(S(C)(=O)=O)CCO2	nt	nt	nt	25%	nt	nt
CC(=O)NC1(C)CCCN(Cc2ccc(Oc3ccccc3)cc2)C1 (stereo unspecified)	nt	nt	nt	5%[176 µM]	nt	nt
CCOc1ncccc1C(=O)OCC(=O)c1ccc(Br)s1	-11	-3%	?	-21%	-2%	4.6µM*
COc1ccc(N(C)C(=O)c2cc3c(s2)-c2c(C)cccc2OC3)c(OC)c1	-7	-21%	?	0%	-9%	21µM*
CC1CCCN(c2ccc(/C=C(\C#N)c3nn(-c4ccccc4)c(N)c3C#N)cc2[N+](=O)[O-])C1 (stereo unspecified)	?	-6%	?	11%	-2%	21µM*
O=C(NCCN1CCCCC1)C(=O)Nc1cccc(N2CCCS2(=O)=O)c1	nt	nt	nt	16%	nt	nt
C#CCOC(=O)Nc1cnccc1C(F)(F)F	7	6%	-4%	9%	3%	0%
CC(=O)Nc1ccc(Sc2ncccc2C(=O)Nc2ccc(F)cc2)cn1	61	?	9.2µM*	-10%[57.4 µM]	?	7.3µM*
S=C(NCCc1ccccc1)N1CCn2cccc2C1c1cccnc1 (stereo unspecified)	-66*	0%	?	25%	-19%	?
CN(C)S(=O)(=O)c1ccc(C(=O)Nc2nc(-c3ccccc3)c(C(=O)c3ccccc3)s2)cc1	18	-4%	?	-3%	10%	?

From PubChem BioAssay
